{"source": "PubChem BioAssay (Tox21)", "note": "Inconclusive results are not listed. A call without a number means that no potency is given here. Some structures have more than one record in an assay (separate samples or runs), and their calls can disagree. The source made the active and inactive calls. Unless noted, calls follow the shape of the dose curve; as a rule, active = well fitted curve in the direction sought with a large enough effect in the repeat runs; inconclusive = weak or mixed curves; inactive = no such curve, though single readings can be large; an effect the other way counts as inactive or inconclusive.", "data": [{"target": "Nuclear receptor subfamily 1 group I member 3 (Homo sapiens) (UniProt Q14994)", "sequence (Q14994 whole entry, looked up)": "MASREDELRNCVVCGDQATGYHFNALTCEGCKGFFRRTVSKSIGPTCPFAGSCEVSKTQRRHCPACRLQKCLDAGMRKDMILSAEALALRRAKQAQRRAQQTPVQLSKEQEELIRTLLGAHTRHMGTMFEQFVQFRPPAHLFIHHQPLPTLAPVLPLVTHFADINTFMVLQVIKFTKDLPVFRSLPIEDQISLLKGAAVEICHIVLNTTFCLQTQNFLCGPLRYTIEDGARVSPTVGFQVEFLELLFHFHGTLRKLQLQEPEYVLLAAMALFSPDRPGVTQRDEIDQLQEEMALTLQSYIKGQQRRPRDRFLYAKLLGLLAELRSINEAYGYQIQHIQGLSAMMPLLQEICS", "experiment": "qHTS assay to identify small molecule antagonists of the constitutive androstane receptor (CAR) signaling pathway (AID 1224838); also: nearly all actives have a fitted effect of over 40% in size", "conditions": "HepG2-CYP2B6-hCAR luciferase, CITCO-stimulated, 24 h; series mostly up to 92.4 µM", "procedure,_shortened": "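Antagonist mode used CITCO at a final 50 nM to activate CAR in human hepatoma HepG2 cells carrying stable hCAR and a 2.2 kb CYP2B6 promoter-luciferase construct. Compounds were tested at 15 concentrations over 24 h, with luminescence as the end point.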", "values": [{"smiles": "CC(COCC(C)OC(=O)c1ccccc1)OC(=O)c1ccccc1", "note": "(configuration not stated)", "Potency": "inactive"}, {"smiles": "Nc1cccc(N)n1", "Potency": "inactive"}, {"smiles": "Cc1cc(C)c(O)c(C)c1", "Potency": "inactive"}, {"smiles": "NC1CCCCC1N", "note": "(configuration not stated)", "Potency": "inactive"}, {"smiles": "NC(=O)NC(N)=O", "Potency": "inactive"}, {"smiles": "Oc1ccc(Cc2ccccc2O)cc1", "Potency": "inactive"}, {"smiles": "CN=C(NC#N)NCCSCc1nc[nH]c1C", "Potency": "inactive"}, {"smiles": "Brc1ccc(Oc2ccc(Br)cc2)cc1", "Potency": "inactive"}, {"smiles": "CCCCCNCCCCC", "Potency": "inactive"}, {"smiles": "CN1Cc2c(N)cccc2C(c2ccccc2)C1", "note": "(configuration not stated)", "Potency": "inactive"}, {"smiles": "CC/C(C)=N/O", "Potency": "inactive"}, {"smiles": "CCCOC(=O)NCCCN(C)C", "Potency": "inactive"}, {"smiles": "OC1CCCCC1", "Potency": "inactive"}, {"smiles": "C[Si](C)(C)N[Si](C)(C)C", "Potency": "inactive"}, {"smiles": "Nc1nc(N)c2nc(-c3ccccc3)c(N)nc2n1", "Potency": "inactive"}, {"smiles": "CCCCCCCCO", "Potency": "inactive"}, {"smiles": "N#CCC(=O)O", "Potency": "inactive"}, {"smiles": "OCC(O)CS", "note": "(configuration not stated)", "Potency": "inactive"}, {"smiles": "O=[N+]([O-])c1ccccc1C(F)(F)F", "Potency": "inactive"}, {"smiles": "CC(C=O)Cc1ccc(C(C)(C)C)cc1", "note": "(configuration not stated)", "Potency": "inactive"}, {"smiles": "CC(CN1c2ccccc2Sc2ccccc21)N(C)C", "note": "(configuration not stated)", "Potency": "inactive"}, {"smiles": "CCCCCCCCC(=O)O", "Potency": "inactive"}, {"smiles": "Cc1ccc(C)c(S(=O)(=O)O)c1", "Potency": "inactive"}, {"smiles": "O=c1n(CCCN2CCN(c3cccc(Cl)c3)CC2)nc2ccccn12", "Potency": "inactive"}]}, {"target": "Nuclear receptor subfamily 1 group I member 3 (Homo sapiens) (UniProt Q14994)", "experiment": "qHTS assay to identify small molecule agonists of the constitutive androstane receptor (CAR) signaling pathway (AID 1224839); also: nearly all actives have a fitted effect of over 15% in size", "conditions": "HepG2 hCAR CYP2B6-luciferase, agonist mode, 24 h; series mostly up to 92.4 µM", "procedure,_shortened": "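Compounds tested at 15 concentrations on HepG2 cells stably harbouring hCAR and CYP2B6-2.2kb reporter constructs, co-treated with PK11195 (0.75 uM final), 24 h at 37 C; luminescent reporter signal quantified.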", "values": [{"smiles": "CC(COCC(C)OC(=O)c1ccccc1)OC(=O)c1ccccc1", "note": "(configuration not stated)", "Potency": "inactive"}, {"smiles": "Nc1cccc(N)n1", "Potency": "inactive"}, {"smiles": "Cc1cc(C)c(O)c(C)c1", "Potency": "inactive"}, {"smiles": "NC1CCCCC1N", "note": "(configuration not stated)", "Potency": "inactive"}, {"smiles": "NC(=O)NC(N)=O", "Potency": "inactive"}, {"smiles": "CN=C(NC#N)NCCSCc1nc[nH]c1C", "Potency": "inactive"}, {"smiles": "Brc1ccc(Oc2ccc(Br)cc2)cc1", "Potency": "inactive"}, {"smiles": "CCCCCNCCCCC", "Potency": "inactive"}, {"smiles": "CN1Cc2c(N)cccc2C(c2ccccc2)C1", "note": "(configuration not stated)", "Potency": "inactive"}, {"smiles": "CC/C(C)=N/O", "Potency": "inactive"}, {"smiles": "CCCOC(=O)NCCCN(C)C", "Potency": "inactive"}, {"smiles": "OC1CCCCC1", "Potency": "inactive"}, {"smiles": "C[Si](C)(C)N[Si](C)(C)C", "Potency": "inactive"}, {"smiles": "Nc1nc(N)c2nc(-c3ccccc3)c(N)nc2n1", "Potency": "inactive"}, {"smiles": "CCCCCCCCO", "Potency": "inactive"}, {"smiles": "OCC(O)CS", "note": "(configuration not stated)", "Potency": "inactive"}, {"smiles": "O=[N+]([O-])c1ccccc1C(F)(F)F", "Potency": "inactive"}, {"smiles": "CC(C=O)Cc1ccc(C(C)(C)C)cc1", "note": "(configuration not stated)", "Potency": "inactive"}, {"smiles": "CC(CN1c2ccccc2Sc2ccccc21)N(C)C", "note": "(configuration not stated)", "Potency": "inactive"}, {"smiles": "CCCCCCCCC(=O)O", "Potency": "inactive"}, {"smiles": "Cc1ccc(C)c(S(=O)(=O)O)c1", "Potency": "inactive"}, {"smiles": "O=c1n(CCCN2CCN(c3cccc(Cl)c3)CC2)nc2ccccn12", "Potency": "inactive"}]}, {"system": "not listed separately", "experiment": "qHTS assay to identify small molecule antagonists of the estrogen related receptor signaling pathway with the pleiotropic PPARgamma coactivator (PGC) from Tox21 10K library - cell viability counter screen (AID 1224840; active = well fitted cell-killing curve with a large enough effect in the repeat runs, not every such curve was filed as active; also: nearly all actives have a fitted effect of over 40% in size; also: potency is read from the fitted curve at half-maximal effect)", "conditions": "PGC/ERR reporter cells viability, CellTiter-Fluor, 17.5 h; series mostly up to 92.4 µM", "procedure,_shortened": "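Multiplexed viability counter screen in the PGC/ERR cell line: cells treated with DMSO-dissolved compounds for 17.5 hours at 37 C, then viability measured as CellTiter-Fluor fluorescence.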", "values": [{"smiles": "Nc1cccc(C(F)(F)F)c1", "Potency": "inactive"}, {"smiles": "CO[Si](CCCNCCN)(OC)OC", "Potency": "inactive"}, {"smiles": "CC(COCC(C)OC(=O)c1ccccc1)OC(=O)c1ccccc1", "note": "(configuration not stated)", "Potency": "inactive"}, {"smiles": "C=C(C)CC(C)(C)C", "Potency": "inactive"}, {"smiles": "CC(=O)OC[C@H]1O[C@@](COC(C)=O)(O[C@H]2O[C@H](COC(C)=O)[C@@H](OC(C)=O)[C@H](OC(C)=O)[C@H]2OC(C)=O)[C@@H](OC(C)=O)[C@@H]1OC(C)=O", "Potency": "inactive"}, {"smiles": "Nc1cccc(N)n1", "Potency": "inactive"}, {"smiles": "Cc1cc(C)c(O)c(C)c1", "Potency": "inactive"}, {"smiles": "NC1CCCCC1N", "note": "(configuration not stated)", "Potency": "inactive"}, {"smiles": "OCCOCCOCCOCCOCCO", "Potency": "inactive"}, {"smiles": "NC(=O)NC(N)=O", "Potency": "inactive"}, {"smiles": "COC(=O)CCCCC(=O)OC", "Potency": "inactive"}, {"smiles": "OC[C@H]1O[C@@H](Oc2ccc(O)cc2)[C@H](O)[C@@H](O)[C@@H]1O", "Potency": "inactive"}, {"smiles": "Oc1ccc(Cc2ccccc2O)cc1", "Potency": "inactive"}, {"smiles": "C[n+]1ccn(CCO)c1", "Potency": "inactive"}, {"smiles": "CN=C(NC#N)NCCSCc1nc[nH]c1C", "Potency": "inactive"}, {"smiles": "Brc1ccc(Oc2ccc(Br)cc2)cc1", "Potency": "inactive"}, {"smiles": "CCCCCNCCCCC", "Potency": "inactive"}, {"smiles": "CN1Cc2c(N)cccc2C(c2ccccc2)C1", "note": "(configuration not stated)", "Potency": "inactive"}, {"smiles": "CC/C(C)=N/O", "Potency": "inactive"}, {"smiles": "CCCOC(=O)NCCCN(C)C", "Potency": "inactive"}, {"smiles": "OC1CCCCC1", "Potency": "inactive"}, {"smiles": "C[Si](C)(C)N[Si](C)(C)C", "Potency": "inactive"}, {"smiles": "Nc1nc(N)c2nc(-c3ccccc3)c(N)nc2n1", "Potency": "inactive"}, {"smiles": "CCCCCCCCO", "Potency": "inactive"}, {"smiles": "N#CCC(=O)O", "Potency": "inactive"}, {"smiles": "CN1CCCC1=O", "Potency": "inactive"}, {"smiles": "OCC(O)CS", "note": "(configuration not stated)", "Potency": "inactive"}, {"smiles": "O=[N+]([O-])c1ccccc1C(F)(F)F", "Potency": "inactive"}, {"smiles": "CC(C=O)Cc1ccc(C(C)(C)C)cc1", "note": "(configuration not stated)", "Potency": "inactive"}, {"smiles": "CC1=CC(=O)CC(C)(C)C1", "Potency": "28.1 µM (active) and inactive"}, {"smiles": "Cc1ccncc1", "Potency": "inactive"}, {"smiles": "CCCCCCCCC(=O)O", "Potency": "inactive"}, {"smiles": "CC(=O)C(C)C", "Potency": "inactive"}, {"smiles": "Cc1cc(CC(=O)O)n(C)c1C(=O)c1ccc(Cl)cc1", "Potency": "inactive"}, {"smiles": "Cc1ccc(C)c(S(=O)(=O)O)c1", "Potency": "inactive"}, {"smiles": "C=C(CC(=O)O)C(=O)O", "Potency": "inactive"}, {"smiles": "O=c1n(CCCN2CCN(c3cccc(Cl)c3)CC2)nc2ccccn12", "Potency": "inactive"}]}, {"system": "not listed separately", "experiment": "qHTS assay to identify small molecule agonists of the estrogen related receptor signaling pathway with the pleiotropic PPARgamma coactivator (PGC) from Tox21 10K library (AID 1224842); also: nearly all actives have a fitted effect of over 15% in size", "conditions": "PGC/ERR reporter cell line, luciferase ONE-Glo, 18 h; series mostly up to 92.4 µM", "procedure,_shortened": "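Luminescence from One-Glo (30 min, room temperature) measured after PGC/ERR cells had 18 h at 37 C with pinned compound (23 nL in DMSO). Cells had been seeded at 2,000 per well and pre-incubated 6 h.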", "values": [{"smiles": "Nc1cccc(C(F)(F)F)c1", "Potency": "inactive"}, {"smiles": "CC(COCC(C)OC(=O)c1ccccc1)OC(=O)c1ccccc1", "note": "(configuration not stated)", "Potency": "inactive"}, {"smiles": "Cc1cc(C)c(O)c(C)c1", "Potency": "inactive"}, {"smiles": "NC1CCCCC1N", "note": "(configuration not stated)", "Potency": "inactive"}, {"smiles": "OCCOCCOCCOCCOCCO", "Potency": "inactive"}, {"smiles": "OC[C@H]1O[C@@H](Oc2ccc(O)cc2)[C@H](O)[C@@H](O)[C@@H]1O", "Potency": "inactive"}, {"smiles": "C[n+]1ccn(CCO)c1", "Potency": "inactive"}, {"smiles": "CN=C(NC#N)NCCSCc1nc[nH]c1C", "Potency": "inactive"}, {"smiles": "Nc1nc(N)c2nc(-c3ccccc3)c(N)nc2n1", "Potency": "inactive"}, {"smiles": "N#CCC(=O)O", "Potency": "inactive"}, {"smiles": "O=[N+]([O-])c1ccccc1C(F)(F)F", "Potency": "inactive"}, {"smiles": "CC(C=O)Cc1ccc(C(C)(C)C)cc1", "note": "(configuration not stated)", "Potency": "inactive"}, {"smiles": "CC1=CC(=O)CC(C)(C)C1", "Potency": "inactive"}, {"smiles": "CC(CN1c2ccccc2Sc2ccccc21)N(C)C", "note": "(configuration not stated)", "Potency": "inactive"}]}]}
